# High-throughput results from PubChem.
# The entries come from a sample that favours hits as a whole.
# CHX counter – counter-screen for Shiga toxin inhibitors: cycloheximide protein synthesis inhibition; cell reporter, cycloheximide protein synthesis inhibition counterscreen; max response, %; 12% of 300,000 active; in the data active = max response mostly above about 13%, no sharp cut-off; inactive = mostly below about 14%; note: read at 38.3 µM for the half of the compounds with a filed dose; 0% is about no effect
# FBPA Giardia inh – blocks Giardia fructose-bisphosphate aldolase activity | Potency, µM (doses to about 59.6 µM), for inactives: top-dose activity, negative = inhibition, hits mostly inhibitors | purified Giardia FBPA | 0.71% of 290,000 active; note: potency is the fitted concentration of half-maximal effect; % is set by controls: 0 for no effect and ±100 for the full control effect; nearly all actives have a fitted effect of over 55% in size
# Target sequence (A8B2U2 whole entry, looked up): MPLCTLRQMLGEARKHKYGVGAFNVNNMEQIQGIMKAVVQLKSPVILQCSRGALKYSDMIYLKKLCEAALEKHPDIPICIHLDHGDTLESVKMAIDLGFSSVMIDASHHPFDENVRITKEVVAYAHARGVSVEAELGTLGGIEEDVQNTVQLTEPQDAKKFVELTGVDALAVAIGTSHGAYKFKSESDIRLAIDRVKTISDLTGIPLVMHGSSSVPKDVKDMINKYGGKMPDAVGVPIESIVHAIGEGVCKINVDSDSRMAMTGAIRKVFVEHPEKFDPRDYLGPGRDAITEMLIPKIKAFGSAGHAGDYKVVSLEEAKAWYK
#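 Giardia FBPA (40 nM reagent) was preincubated 10 min at RT with compound (up to 57.5 uM final), then substrate plus GAPDH/TPI/NAD/arsenate coupling system with diaphorase/resazurin was added; resorufin fluorescence (525/598 nm) was read after 20 min.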
# LmPK inh – LmPK (Leishmania mexicana) enzyme inhibition | purified LmPK, Kinase-Glo ATP luminescence, 1 h | Potency, µM (series often up to 57.5 µM), for inactives: top-dose activity change, negative = inhibition, usual class: inhibitors | 0.37% of 290,000 active; note: potency is the fitted concentration of half-maximal effect; % is set by controls: 0 for no effect and ±100 for the full control effect
#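 0.1 nM LmPK, 0.5 mM PEP, 0.1 mM ADP; 50 mM imidazole pH 7.2, 7 mM MgCl2, 50 mM KCl; 1 h RT. Kinase-Glo luminescence readout, normalized to no-enzyme (full inhibition) and uninhibited wells.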
# RE007 growth inh – less growth of the S. pombe RE007 Vpr strain. S. pombe RE007 Vpr strain, BacTiter-Glo ATP luminescence, 24 h. Potency, µM (doses to about 92.2 µM), without a hit: top-dose activity change, negative = less growth, actives largely listed as inhibitors. 0.21% of 360,000 active. AID 651644; active = well fitted falling curve with a large enough effect; inconclusive = small, poorly fitted or top-dose-only effect; inactive = no such curve, though single readings can be large or run the other way; note: potency is the fitted concentration of half-maximal effect; % is set by controls: 0 for no effect and ±100 for the full control effect; nearly all actives have a fitted effect of over 50% in size
#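 Fission yeast RE007 carrying one integrated HIV-1 vpr copy, seeded at OD 0.01 in PMG+AL medium with 23 nL pinned compound. Grown 24 h at 30 degrees; viability read by BacTiter-Glo luminescence after 5 min.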
# TbPYK inhibitor – T. brucei pyruvate kinase inhibition. 0.12% of 410,000 active. Potency, µM (series often up to 76.8 µM), for inactives: at the top dose activity, negative = inhibition, usual class: inhibitors. TbPYK enzyme, Kinase-Glo Plus ATP luminescence, 45 min. Q57TT1; note: potency is the fitted concentration of half-maximal effect; % is set by controls: 0 for no effect and ±100 for the full control effect; nearly all actives have a fitted effect of over 50% in size
#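 Quantitative HTS: titrated library compounds versus trypanosomal pyruvate kinase in TEA buffer (pH 7.2) containing KCl, MgCl2, BSA and Tween-20. Reactions were initiated with ADP, 130 uM final. Kinase-Glo Plus luminescence was read after 45 min at RT.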
# Shiga toxin inh – blocks Shiga toxin action in Vero cells. Vero cells, Shiga toxin protein synthesis inhibition reporter. inhibition, % at 38.7 µM. 9.2% of 290,000 active. AID 2315; in the data active = inhibition mostly above about 28%, no sharp cut-off; inactive = mostly below about 43%; note: 0% is about no effect
# Numbers without * were called inactive; ? = inconclusive; . = no result given; + = active, no number; [ ] = remark or other dose. Unless noted, calls come from the whole dose curve; as a rule, active = well fitted curve in the direction sought with a large enough effect; inconclusive = small, poorly fitted or top-dose-only effect, or another doubt; inactive = no such curve, though single readings can be large; an effect the other way counts as inactive or inconclusive.
SMILES,CHX counter,FBPA Giardia inh,LmPK inh,RE007 growth inh,TbPYK inhibitor,Shiga toxin inh
Cc1cc(C)cc(NC(=O)CN(c2cc(C(F)(F)F)ccc2Cl)S(=O)(=O)c2ccccc2)c1,.,.,.,.,5.7%,.
O=C(Nc1nnc(SCc2ccccc2)s1)c1cccs1,11.2,16.9%,-26.7%,13.7%,-5.9%,21.9
CNS(=O)(=O)c1cn(CC(=O)Nc2cccc(OC)c2)cc1S(=O)(=O)NC,.,.,.,.,1.2%,.
O=C(Cn1cc(SCc2ccc(F)cc2)c2ccccc21)N1CCCC1,.,.,.,.,-23.8%,.
Cc1ccc(C(=O)Cn2nnc3ccccc32)cc1[N+](=O)[O-],27.8*,-0.2%,4.6%,-6.3%,3.9%,93.5*
COCCn1c(C)cc(C(=O)COc2nc3ccccc3nc2C)c1C,1.0,0.2%,0.2%,3.7%,-2.2%,0.5
CC(C)(C)c1ccc(/C=C/C(=O)c2ccc(NC3=NCCCS3)cc2)cc1,30.9*,-3.9%,1.3%,?,4.6%,78.3*
Cn1c(SCC#N)nnc1-c1cnccn1,-0.9,1.5%,-4.7%,4.8%,-0.4%,-3.8
CCCCc1n[nH]c(=S)n1Cc1ccc(Cl)cc1,5.5,1.0%,?,-1.7%,10µM*,13.1
COc1cccc(CNC(=O)c2ccc3c(c2)N(C)C(=O)C2CCCCN32)c1 (configuration not stated),.,.,.,.,4.8%,.
Cc1ccc(C(=O)Nc2nccs2)s1,59.1*,2.5%,-0.7%,3.0%,0.1%,92.4*
O=C1CCCc2cc(S(=O)(=O)NCC3CCC(C(=O)NCc4ccc(F)cc4)CC3)ccc2N1 (configuration not stated),.,.,.,.,-3.4%,.
CC1Cc2ccccc2N1C(=O)CCS(=O)(=O)c1cccs1 (configuration not stated),32.9*,-2.0%,-1.9%,-5.0%,0.9%,60.3*
O=C(NCCc1ccc(F)cc1)Nc1ccc2c(c1)OCO2,48.0*,-2.5%,-2.2%,-8.5%,-30.4%,58.0*
CC(Sc1ncnc2c1cnn2-c1ccccc1)C(=O)NCC1CCCO1 (configuration not stated),20.1*,.,-5.3%,-15.0%,-8.5%,64.4
O=C(c1ccc2nc(N3CCCCC3)sc2c1)N1CCN(Cc2ccc3c(c2)OCO3)CC1,29.7*,-0.7%,5.7%,18.2%,0.1%,+
O=C1NCCC/C1=N\Nc1ccc(Br)cc1,8.2*,-9.3%,-0.2%,57.2%,1.9%,49.3
CNc1nc2ccccc2n1CC(=O)c1ccccc1,21.7*,?,1.3%,-7.3%,-1.6%,20.0
COC(=O)c1cc(-c2ccc(OC)cc2)n[nH]1,27.5*,-4.8%,-13.5%,-3.3%,-1.7%,103.4*
CCCC(=O)N1CCCC(c2nc(-c3cccc(OC)c3)no2)C1 (configuration not stated),32.0*,-0.2%,-16.6%,-8.9%,-4.2%,77.0*
C[C@H]1CC[C@@H]2N(C1)C[C@H]1[C@@H]3C[C@H]4[C@@H](C/C(=N\O)[C@H]5C[C@@H](O)CC[C@@]54C)[C@@H]3CC[C@H]1[C@]2(C)O,.,7.3%,.,.,.,.
O=C1CCC/C(=N\NC(=O)c2ccc(CSc3cccc4cccnc34)cc2)C1,-1.0,-14.3%,-3.3%,16.4%,-1.5%,2.8
CC(C)(C)C(=O)Nc1nc(-c2ccccc2)ns1,58.2*,-19.5%,3.2%,-16.1%,2.9%,84.3*
COc1ccc(S(=O)(=O)N(Cc2nc(-c3ccc(C)cc3)no2)C2CCCCC2)cc1,.,.,.,.,-3.7%,.
Cc1cc(C(=O)CCl)c(C)n1CCc1ccccc1,7.9,?,1.3%,-9.8%,4.1%,15.1
SMILES,CHX counter,FBPA Giardia inh,LmPK inh,RE007 growth inh,TbPYK inhibitor,Shiga toxin inh
O=S(=O)(Nc1ccc(N2CCCCC2)cc1)c1ccc(F)cc1F,16.1*,-15.1%,0.0%,2.4%,-6.9%,21.3
COc1cc(C(C)=O)ccc1Oc1ncnc2c1cnn2-c1ccc(C)c(C)c1,32.2*,11.8%,4.7%,?,-7.0%,62.8*
Cc1cc(NC(=O)Nc2ccc(Cl)cc2)no1,26.8*,7.9%,0.2%,-1.6%,-10.8%,.
COC(=O)c1ccc(NC(=O)CN(c2ccc(OC)cc2)S(C)(=O)=O)cc1,53.3*,0.0%,3.4%,-2.6%,-16.0%,63.0*
COc1ccc(NC(=O)/C=C/c2ccc(Cl)cc2)cc1,.,-23.1%,.,.,.,.
Cc1cc(C)c2nc(N3CCC(C(=O)NCC4CCCO4)CC3)sc2c1 (configuration not stated),21.0*,.,8.4%,4.7%,0.6%,25.0
N#Cc1nc(-c2ccccc2Cl)oc1NCc1ccco1,21.9*,-10.7%,0.1%,-15.9%,-10.5%,46.6*
